Consider 105 compounds from ChEMBL document CHEMBL4513216, “Probing the Open Global Health Chemical Diversity Library for Multistage-Active Starting Points for Next-Generation Antimalarials” (ACS Infect Dis, 2020).

The structures appear in SMILES notation. Screen size: about 68,000 compounds; about 2,700 (4%) showed an effect of 50% or more. The sample holds strong results, similar compounds and a random draw of the others, so the mix is not that of the screen.

This experiment relates to Plasmodium berghei. As to the kind of experiment: Screen against P. berghei liver stage (PbLuc), transformed with Luciferase, at 2uM. It counts as functional, HepG2. The settings on record: tested at 2 uM.
Take `CN(Cc1cnccn1)CC1CCOc2ccccc2C1` (stereo not given): the INHIBITION is reported as 20.76%. For the compound `c1ccc(Cn2ccnc2CNCC2CCCN2c2cccnn2)cc1` (stereo not given), the INHIBITION worked out at 11.2%.

Regarding `Cc1cc(C)c2nc(CN3CCC(CN)C3)cc(O)c2c1` (stereo not given), the INHIBITION is 25.06%.

For `Cc1cc(C(=O)N2CCN(c3nc4c(C(C)C)cccc4s3)CC2)on1`, the INHIBITION is given as 61.06%. The figure for `COCC(NC(=O)c1ccco1)c1cccc(C(F)(F)F)c1` (stereo not given) is 39.45%. The figure for `CCOc1ncccc1C(=O)N1CCCC(c2nccn2CCOC)C1` (stereo not given) is -32.59%; for `CC(=O)N1C[C@H]2CCCN(Cc3ccc(C)o3)[C@H]2C1` it is -41.73%. The figure for `CN(Cc1cccs1)C1CCC[C@@H]2CN(C(=O)c3cccn3C)C[C@H]12` (stereo not given in full) is 6.33%; for `COCCN1CCN(C(=O)C(c2cccc(F)c2)N(C)C)CC1` (stereo not given) it is 48.21%.

Regarding `CCOc1ccc(CC(=O)Nc2cnccc2SCCCO)cc1`, the INHIBITION is on record as -15.31%. The figure for `COc1ccc(C2=CCN(C(=O)C3CCCN(C(C)=O)C3)CC2)cc1` (stereo not given) is 68.24%. For the compound `Cc1ccc(OCCN2CCN(Cc3cnn(CCO)c3)CC2)cc1`, the INHIBITION is listed as -72.55%. The figure for `CCOCC1CN(Cc2ccco2)Cc2nccn2C1` (stereo not given) is -7.76%; for `COc1c(C2CCCN2Cc2nnc(C3CC3)n2C)c(C)nn1C` (stereo not given) it is 28.1%; for `Cc1cc(N(C)C)nc(N2CCn3c(nnc3C(C)C)C2)n1` it is -6.64%. Take `COCC1CN(c2ccc(Cl)cc2C#N)CCO1` (stereo not given): the INHIBITION is listed as 29.3%. Then `Cn1cc(CN2CC[C@H](O)[C@@H]2Cc2ccncc2)cn1`, with 23.94%. As to `COC(=O)c1sc2cccc(F)c2c1CNC(=O)C1CC1`, the INHIBITION is 15.28%. The figure for `COc1cc(CN2CCC(COCc3ccccc3)CC2)cc(OC)c1` is 55.25%. Then `Cc1noc([C@H]2C[C@H]3OCC[C@H]3N(Cc3ccc(F)cc3)C2)n1`, with 20.41%. Then `O=c1c(=CS(=O)(=O)Nc2ccccc2)[nH]c(=O)n2cccc12`, with 53.68%; and `Cc1ccc(C)n1-c1ccsc1C(=O)NCC(=O)N1CCCC1`, with 36.34%; and `Cc1csc(N2CCCN(C(=O)c3c(C)oc(C)c3C)CC2)n1`, with -1.5%.

As for `CN(Cc1ccn[nH]1)Cc1c[nH]nc1-c1ccc(F)cc1`, the INHIBITION is reported as -35.45%. The figure for `Cc1cn2c(n1)CCC(NC(=O)c1cc(Br)cn1C)C2` (stereo not given) is -2.1%; for `CCc1cnc(CN(C(C)=O)C2CCN(CC(=O)N3CCCC3)C2)o1` (stereo not given) it is 75.98%; for `CN(Cc1ccc(F)cc1)CC1(O)CCN(C(=O)c2ccsc2)C1` (stereo not given) it is 47.4%. Then `COCC(=O)N1CCC(c2ccc(OC)cc2)C1` (stereo not given), with 56.21%; and `CN1CCC(N(CCc2ccccc2)C(=O)COCC2CCCO2)CC1` (stereo not given), with 42.79%; and `COc1ccc(CCC(=O)NCCN2CCC(c3cccs3)CC2)cc1`, with 11.78%. On to `COc1cccc(C2CCN(c3ccc4cc[nH]c4n3)C2)c1OC` (stereo not given), for which the INHIBITION was found to be 87.17%. Then `CS(=O)(=O)NCCN1CCSCC1c1ccc(Cl)cc1` (stereo not given), with 36.28%; and `O=C1CCNc2ncc(-c3ccccc3Cl)cc2CN1C1CC1`, with 18.48%.

On to `O=C1CCC2(CCC(NC3CCOC3)CC2)N1Cc1ccccc1` (stereo not given), for which the INHIBITION amounted to 35.34%. The figure for `Cc1nc(C(=O)N(C)[C@@H]2CCC[C@@H](Oc3ccccc3)[C@@H]2O)co1` is 9.47%; for `Cc1ccc(S(=O)(=O)N[C@H](CO)C(C)C)cc1N(C)C` it is -94.5%. Then `Cc1cc(C)n(CC2CCCN2CCS(C)(=O)=O)n1` (stereo not given), with -6.16%. `Cc1ccc(N2CCC(C(=O)O)(n3ccc(C(C)C)n3)CC2)nn1`: the INHIBITION is reported as -12.36%. Turning to `NC(=O)c1nc(CN2CCOC(C(F)(F)F)C2)no1` (stereo not given), the INHIBITION was found to be 43.91%. For the compound `O=C(CCc1nccs1)N1CCN(c2ccccc2F)CC1`, the INHIBITION was 44.12%.

For the compound `Cc1cccc(CN2C[C@@H]3CN(C4CCOCC4)C[C@@H]3C2=O)c1`, the INHIBITION stood at 6.22%.

As for `c1nc(N2CCCC(Cn3cncn3)C2)c2sccc2n1` (stereo not given), the INHIBITION was determined as 68.24%.

With `CCCn1nc2c(cc1=O)CN(Cc1c(C)noc1C)CC2`, the INHIBITION came out at 44.37%. Take `CCS(=O)(=O)N1CCCC(c2ccnc(N(C)C)c2)C1` (stereo not given): the INHIBITION was 59.91%. Then `O=C(CC1CC2(CCNCC2)c2ccccc21)NCC1CC1` (stereo not given), with -1.81%. As to `Cc1cc(C(F)(F)F)cc(N2C[C@@H](CN(C)CCO)[C@@H](CO)C2)n1`, the INHIBITION amounted to 50.97%. The figure for `COc1cccn(Cc2nnc(-c3cccc(F)c3)o2)c1=O` is 25.02%; for `O=C(NCCCN1CCOCC1)c1ccc(-n2ccc3ccccc32)s1` it is 28.31%; for `O=C(C1CCCOC1)N1CCCc2ccccc21` (stereo not given) it is 53.29%. For `CCN(CC)C(=O)C1CCCN(CC(=O)Nc2c(C)nn(CC)c2C)C1` (stereo not given), the INHIBITION was 23.58%. Then `Cc1nnc(C(C)NCC2(c3ccc(F)cc3)CCCCC2)o1` (stereo not given), with -55.34%; and `Cc1ccc(C(=O)N2CCC(Oc3ccc(F)cc3F)CC2)c(=O)[nH]1`, with 60.31%; and `CC(C)C(=O)NC1COC2(CCN(C(=O)c3cccnc3)CC2)C1` (stereo not given), with 9.53%. Then `CN(CCCOc1ccccc1)Cc1nccn1C`, with -27.01%; and `Cc1ccccc1[C@@H]1CN(Cc2ccc(C(F)(F)F)nc2)C[C@H]1C(=O)O`, with 67.28%; and `CC(C)N(CCCNC(=O)C1CCOCC1)S(C)(=O)=O`, with 18.14%. Then `Cc1ccc2c(C)c(C(=O)NCc3csc(N)n3)oc2c1`, with -27.36%; and `COc1ccc(CCN2CC(NCc3ncc[nH]3)CC2=O)cc1` (stereo not given), with 45.41%; and `Cc1occc1C(=O)N1CC[C@@H](N2CCOCC2)[C@@H]1Cc1ccccc1`, with -23.67%.

With `COc1cccc(CC(=O)N2CC[C@@H](OC)[C@@H]2Cc2cccnc2)c1`, the INHIBITION worked out at 8.18%. The figure for `COC(=O)c1ccc(N2CCN(C(=O)c3cnn(C)c3)C(C)C2)cc1` (stereo not given) is 47.57%; for `COCCN1CCC2(CC1)CN(C(=O)c1ccccc1)CCO2` it is 58.4%; for `CCS(=O)(=O)N1CCCCC1c1nc(C(C)C)no1` (stereo not given) it is -28.84%.

For the compound `N#CCSCC(=O)NCC1CCCCC1`, the INHIBITION is reported as -64.85%.

Take `Cc1cc(C(=O)N2CCN(c3nc4c(C)cccc4s3)CC2)no1`: the INHIBITION is given as 7.72%.

`Cc1noc(C)c1CNC1CCN(c2ccccc2OC(F)F)C1` (stereo not given): the INHIBITION came out at -15.77%. Then `O=C(N[C@]12CC1CN(C(=O)c1ccco1)C2)c1cccc(F)c1` (stereo not given in full), with 52.36%. In the case of `O=C1[C@H]2CN(Cc3ccccc3)C[C@H]2CN1c1cncnc1`, the INHIBITION was 37.15%. Then `CN(Cc1ccccc1)C1(C(=O)NC(CO)CO)Cc2ccccc2C1`, with 31.35%; and `CC(=O)N1CCC2(C1)CN(S(=O)(=O)c1ccccc1)C2`, with 56.76%; and `CCC[C@@H]1CN(C(=O)c2c(F)ccc(C)c2Cl)C[C@H]1C(=O)O`, with 2.3%.

Turning to `CC(=O)N1CCN(C(=O)c2cnn(-c3ccccc3Cl)c2)CC1`, the INHIBITION is -90.79%. With `CCNc1ncc(CN2C[C@H](C3CC3)[C@@H](N)C2)cn1`, the INHIBITION is recorded as -35.18%. Regarding `CCN1C[C@H]2[C@@H](C1)N(c1ncc(F)cn1)CC[C@H]2OC`, the INHIBITION is 12.29%. Regarding `O=C(c1ccccc1)N1CCN(CC2CCOc3ccccc3C2)CC1` (stereo not given), the INHIBITION came out at 1.88%. Then `COc1cc(C(=O)NS(=O)(=O)c2cccc(C#N)c2)cc(OC)c1C`, with -15.28%; and `COc1ccc(C(=O)N(Cc2cnn(C)c2)C(C)C)cc1OC(F)F`, with 60.09%; and `NC(CC1CCCC1)c1ccccc1` (stereo not given), with 10.24%. The figure for `c1cnc(N2CCCC(c3cc4cccnc4[nH]3)C2)nc1` (stereo not given) is 14.47%. The figure for `Cc1ccc(Nc2nccc(C3CN(CC(N)=O)C3)n2)nc1` is 9.79%. Take `O=C(C1CC1)N1CCC2(COCc3cnc(N4CCOCC4)nc32)C1` (stereo not given): the INHIBITION was 29.95%. Then `O=C(CCCc1cn[nH]c1)N1C[C@@H](CN2CCCCCC2)[C@@H](CO)C1`, with -5.41%. The figure for `COC(=O)[C@@H]1Cc2ncn(C)c2CN1S(=O)(=O)c1cccs1` is 51.81%.

Regarding `c1ccc(C(c2ccccc2)N2CCN(CCn3cncn3)CC2)cc1`, the INHIBITION is recorded as 35.54%. With `CC(C)CN1CCC2(Cc3ccccc3NC2=O)C1` (stereo not given), the INHIBITION is listed as -1.69%. Then `CC(C)(C)CC(=O)N1CC[C@H]2CC(=O)N(CCc3c[nH]cn3)CC[C@H]2C1`, with 17.31%; and `COc1ccc(CNc2nnc(CC(C)(C)C)o2)cc1C#N`, with 55.36%. Then `CCCN(CC(=O)OC)C(=O)c1sc(C)nc1C`, with -1.29%; and `CCCSCC(=O)N1C[C@@H]2CC[C@H]1CN(Cc1cccnc1)C2`, with 16.1%. The figure for `O=C(c1ccc(-n2cnnc2)cc1)N1CCCC(n2ccnc2)C1` (stereo not given) is 56.02%.

In the case of `Cc1ncsc1CCC(=O)NC1CCN(Cc2cccs2)CC1`, the INHIBITION is listed as 26.93%. Then `O=C1CCCN1CCCNCc1cc(O)c2cccc(Cl)c2n1`, with -15.85%; and `COc1ccc(CN2CC[C@H]3O[C@@H](C(=O)NCC4CC4)CC[C@H]32)cc1`, with 44.4%. For the compound `CN(C)Cc1nn(C)c2c1CN(S(=O)(=O)c1ccccc1F)C2`, the INHIBITION stood at 32.05%.

With `O=C(c1ccoc1)N1C[C@H]2CC[C@@]3(N=C(c4ccccc4)NC3=O)[C@H]2C1`, the INHIBITION was -1.45%. The figure for `Cc1nccn1-c1ccc(NC(=O)C2CCCN2CC2CC2)cc1` (stereo not given) is 69.67%. The figure for `O=C(c1ccc(Cl)o1)N1CCCC(c2cc(C(F)(F)F)[nH]n2)C1` (stereo not given) is -102.06%. The figure for `NC(=O)c1cc(C2CC2)nc2ccc(F)cc12` is -28.49%; for `CCc1c(C)nc(SCc2ccccn2)[nH]c1=O` it is 50.67%; for `Cc1nccc(C2CCCCN2Cc2ccc(F)cc2)n1` (stereo not given) it is -10.12%.

With `c1cnc(N2CC3(CCN(Cc4cccnc4)C3)C2)nc1`, the INHIBITION turned out to be 52.91%. The figure for `CSC1=Nc2c(cnn2-c2ccc(Cl)cc2)C2=NCCCN12` is -4.43%; for `COc1ccc(CN2CCC(O)(CN3CCCCC3)C2)c(C)c1` (stereo not given) it is -1.21%. Then `Cc1cccc(CN2C[C@@H]3COC[C@]3(CNC(=O)C3CCC3)C2)c1`, with 55.92%; and `CCc1nccn1-c1cccc(C2CCN(C(=O)COC)CC2)n1`, with 47.4%.
